Results on 108 compounds are retold here after PubChem BioAssay AID1259354 (Paczesny and Yang Labs, IUPUI and University of Michigan, 2018).

Out of some 78,000 compounds screened, about 1,800 (2.3%) were called active. Not shown: some 27% with an inconclusive outcome. Cut-off read from the data, not from the text of the source: active = inhibition above about 30%; inconclusive = mostly about 10% to 28%; inactive = weaker than that. Many of the other results were omitted from the sample, so actives are more common in it than they were.

Interleukin-1 receptor-like 1 (Homo sapiens), sequence (Q01638 whole entry, looked up): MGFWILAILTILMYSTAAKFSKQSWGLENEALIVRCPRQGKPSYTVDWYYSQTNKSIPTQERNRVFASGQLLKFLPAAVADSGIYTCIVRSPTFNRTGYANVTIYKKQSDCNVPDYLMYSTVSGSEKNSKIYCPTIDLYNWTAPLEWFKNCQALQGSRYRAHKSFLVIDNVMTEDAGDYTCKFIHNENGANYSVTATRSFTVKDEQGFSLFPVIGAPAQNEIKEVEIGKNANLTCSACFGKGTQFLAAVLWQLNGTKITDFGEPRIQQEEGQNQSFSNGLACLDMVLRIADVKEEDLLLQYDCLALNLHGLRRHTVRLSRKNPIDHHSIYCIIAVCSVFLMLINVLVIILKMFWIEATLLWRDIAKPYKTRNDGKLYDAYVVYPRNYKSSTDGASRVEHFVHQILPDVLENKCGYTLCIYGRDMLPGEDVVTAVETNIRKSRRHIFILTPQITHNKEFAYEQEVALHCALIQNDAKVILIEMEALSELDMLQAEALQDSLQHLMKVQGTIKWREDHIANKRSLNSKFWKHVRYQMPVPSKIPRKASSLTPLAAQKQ

This assay concerns the target Interleukin-1 receptor-like 1 (Homo sapiens) (UniProt Q01638). Briefly: blocks human ST2 binding to IL-33, primary screen, biochemical, AlphaLISA (AID 1259354). The settings on record: AlphaLISA ST2-Fc/biotin-IL-33 interaction, 1 h; at 17 µM, hits give high values.
With `N#Cc1c(NC(=O)CCCC(=O)O)sc2c1CCCC2`, the inhibition result is “inactive”.
Then `Fc1cccc(N2N=C(/C=C/c3cccs3)CC2c2cccs2)c1` (stereo not drawn), with 32% (active); and `CCCCN(CC)S(=O)(=O)c1ccc2[nH]c(=O)cc(C(=O)NC3CCCCC3C)c2c1` (stereo not drawn), with “inactive”; and `O=[N+]([O-])c1cc(Cl)ccc1N1CCCNCC1`, with “inactive”.
As for `COc1ccc(CCNS(=O)(=O)c2cccc3cccnc23)cc1OC`, the entry is “inactive”.
As for `Cn1c(=O)c2c(SCC(=O)NC3CCCC3)nc(-c3ccc(F)cc3)nc2n(C)c1=O`, the entry is “inactive”.
As to `Cc1cccc(C)c1OCC(=O)Nc1ccc([N+](=O)[O-])cc1`, the inhibition entry is “inactive”.
Then `O=c1c2c(nc(SCc3ccc(Cl)cc3)n1-c1ccccc1)CCS2`, with 36% (active); and `COc1ccc(S(=O)(=O)Nc2ccc(Br)cc2)cc1`, with “inactive”.
As for `Cc1ccncc1C(=O)N1CCC(=O)N(CC2CC2)C(C(C)C)C1` (stereo not drawn), the entry is “inactive”; as for `Cc1cccc(OCC(=O)Nc2ccc(-c3nc4ncccc4o3)cc2)c1`, “inactive”.
Then `Cc1[nH]c2ccc(CNC(=O)[C@@H](O)Cc3ccccc3)cc2c1C`, with “inactive”; and `O=[N+]([O-])c1ccccc1S(=O)(=O)Nc1cccc2cccnc12`, with 33% (active).
As for `O=C(COc1cccc([N+](=O)[O-])c1)Nc1ccc(-c2nnc(-c3ccco3)o2)cc1`, the inhibition is 45% (active).
As for `COc1cc(NS(=O)(=O)c2ccc3c(c2)CCN3C(=O)C2CC2)cc(OC)c1`, the entry is “inactive”.
As for `CC(C)(C)NS(=O)(=O)c1ccc2c(c1)C(=O)c1cc(S(=O)(=O)NC(C)(C)C)ccc1-2`, the entry is “inactive”; as for `Cc1ccc(N(C(=O)c2ccccc2Br)C2C=CS(=O)(=O)C2)cc1C` (stereo not drawn), “inactive”; as for `O=C(CN1CCCCC1)N1c2ccccc2Sc2ccc(C(F)(F)F)cc21`, “inactive”.
Then `COc1ccc(-c2oc3ncn(Cc4ccco4)c(=N)c3c2-c2ccc(OC)cc2)cc1`, with 31% (active); and `COC(=O)c1cccc(-c2nccn2CCc2cccc(F)c2)n1`, with “inactive”.
Turning to `COc1ccc(C2=NN3COc4ccc(Cl)cc4C3C2)cc1` (stereo not drawn), the inhibition entry was “inactive”.
`O=C(c1ccccc1F)N1CCc2c(c(C(=O)N3CCOCC3)nn2CCCc2ccccc2)C1`: the inhibition result is “inactive”.
Then `CCOc1ccc(Br)c(/C=C2\C(=O)Nc3ccc(Br)cc32)c1`, with 60% (active).
Then `COc1cc2c(C(=O)N3CCCC3)cn(C)c(=O)c2cc1OC`, with “inactive”.
As for `O=[N+]([O-])c1ccc(O)c(C=Nc2ccc3oc(-c4ccccc4)nc3c2)c1`, the entry is “inactive”; as for `CN(Cc1ncc[nH]1)C(=O)C1CCN(Cc2ccco2)CC1`, “inactive”; as for `O=C1C(Nc2ccc(Br)cc2)=CC(=NS(=O)(=O)c2cccs2)c2ccccc21`, 79% (active).
With `O=C(Nc1c(-c2ccc(F)cc2)nc2ccccn12)c1cccc(F)c1`, the inhibition entry was “inactive”.
As for `Cc1nonc1C1CCCN1Cc1cnc(S(=O)(=O)C(C)C)n1Cc1ccccc1F` (stereo not drawn), the entry is “inactive”.
Consider `CSCCC(NS(=O)(=O)c1cccc2nsnc12)C(=O)O` (stereo not drawn), for which the inhibition result is “inactive”.
Regarding `COc1ccc(-c2cc(C(F)(F)F)nc(NCc3cccnc3)n2)cc1`, the inhibition result was “inactive”.
Then `CC(C)NC(=O)c1cc2cc3ccc(Cl)cc3nc2o1`, with “inactive”; and `O=S(=O)(c1ccccc1)N1CCN(c2cc(-c3ccc(F)cc3)ncn2)CC1`, with “inactive”; and `O=C(CCCc1ccccc1)NC1CCCCC1`, with “inactive”.
Then `Cc1cc(Cl)ccc1NC(=O)COc1ccc([N+](=O)[O-])cc1`, with “inactive”; and `C=CCn1c(=O)c2c(nc3n2CCN3c2ccc(C)cc2)n(C)c1=O`, with “inactive”; and `N#Cc1c(-n2ncnc2-c2ccc3c(c2)OCO3)sc2c1CCCC2`, with 47% (active).
Regarding `NC(=O)c1c(NC(=O)c2cc(=O)c3ccccc3o2)sc2c1CCCCC2`, the inhibition entry is “inactive”.
As for `O=C(O)c1ccc(C(=O)c2ccc([N+](=O)[O-])cc2)cc1`, the entry is “inactive”; as for `COc1ccc(-c2nc3s/c(=C\C4=Cc5ccccc5OC4C)c(=O)n3n2)cc1` (stereo not drawn), “inactive”; as for `Cc1ccc(Sc2c(C)nn(C(=O)c3ccc([N+](=O)[O-])cc3)c2C)cc1`, 60% (active).
Then `Brc1ccc(CSc2cccc3cccnc23)cc1`, with “inactive”; and `COc1cc(/C=C2\C(=O)Nc3ccc(Br)cc32)ccc1O`, with “inactive”; and `Cc1ccc(-n2c(SCC(=O)Nc3ccc([N+](=O)[O-])cc3)nc3c(c2=O)SCC3)cc1`, with 36% (active).
Then `COCCNC(=O)C1C2C=CC3(CN(Cc4ccccc4Cl)C(=O)C13)O2` (stereo not drawn), with “inactive”; and `CCN(CC)S(=O)(=O)c1ccc(C(=O)Nc2nnc(-c3cc(OC)cc(OC)c3)o2)cc1`, with “inactive”; and `O=C(c1cccc(-c2ncc[nH]2)c1)N1Cc2cnn(CCO)c2C1`, with “inactive”.
Turning to `COc1ccc(S(=O)(=O)ON=C2C=CC(=O)C=C2)cc1`, the inhibition is 32% (active).
As for `COc1ccccc1NC(NC(=O)c1cccc(Cl)c1)C(Cl)(Cl)Cl` (stereo not drawn), the entry is “inactive”.
As for `C=CCNC(=O)c1cc2c(=O)n3cccc(C)c3nc2n1C`, the entry is “inactive”; as for `COc1ccc(N=Cc2c(O)n(-c3ccccc3C)c(=O)c3ccccc23)cc1`, 48% (active).
As for `O=C(NC(Nc1cccc([N+](=O)[O-])c1)C(Cl)(Cl)Cl)c1ccc(Br)cc1` (stereo not drawn), the entry is “inactive”; as for `CCOc1ccc(C(=O)NC2CC(=O)N(c3ccc(OCC)cc3)C2)cc1` (stereo not drawn), “inactive”; as for `CN(C)c1ccc(/C=C2\N=C(c3cccc(I)c3)OC2=O)cc1`, “inactive”.
As to `O=C(CN1C(=O)CC(c2ccccc2)Sc2ccccc21)NCc1ccco1` (stereo not drawn), the inhibition entry was “inactive”.
Then `CC(=O)Nc1nonc1N1C(=N)S/C(=C\c2ccc(-c3cccc(F)c3)o2)C1=O`, with “inactive”; and `CN1CCCC2(CC1)CCN(C(=O)c1cc3ccccc3n(C)c1=O)CC2`, with “inactive”.
As for `CC(=O)C1=C(C)OC(N)=C(C#N)C1c1ccccc1` (stereo not drawn), the entry is “inactive”.
Then `CN1CCN(C(=O)c2ccnc(-c3cc(N)nc4[nH]ccc34)c2)CC1`, with 30% (active); and `O=C1CCCN1C1CCN(Cc2nnc(C3CC3)o2)CC1`, with “inactive”; and `CN(C)CC1(O)CCCN(C(=O)c2ccc(-n3ccnc3)cc2)CC1` (stereo not drawn), with “inactive”.
As for `CCOc1ccc(S(=O)(=O)Nc2ccccc2C)c2cccnc12`, the inhibition entry was “inactive”.
Then `O=C(c1ccccc1Cl)N1CCCCC1`, with “inactive”; and `O=c1c2c(nc(SCc3ccccc3)n1-c1ccc(Br)cc1)CCS2`, with “inactive”.
As for `COc1ccc(C2=NN3COc4ccc(Br)cc4C3C2)cc1` (stereo not drawn), the figure is 36% (active).
As for `N#Cc1c(SCC(=O)Nc2ccccn2)nsc1SCC(=O)Nc1ccccn1`, the entry is “inactive”; as for `c1ccc(-c2csc3ncnc(N4CCCCC4)c23)cc1`, “inactive”.
Take `Fc1cccc(Cl)c1C1CC(c2ccccc2)Nc2ncnn21` (stereo not drawn): the inhibition entry was “inactive”.
Then `COc1ccc(C(=O)NC(Nc2ccccc2Cl)C(Cl)(Cl)Cl)cc1` (stereo not drawn), with “inactive”; and `Cc1nn(C(=O)/C=C/c2ccccc2)c(C)c1Sc1ccccc1`, with 39% (active).
Then `Cc1c(CCC#N)c(-n2ccnc2)n2c(nc3ccccc32)c1C#N`, with “inactive”; and `CCc1c(-c2ccccc2)nc2ccccc2c1C(=O)NCC1CCCO1` (stereo not drawn), with “inactive”.
Then `O=C(Nc1cccc(-c2cccc(Cl)c2)c1)C1CCN(C(=O)c2ccccc2)CC1`, with “inactive”; and `COc1cc(/C=C2/C(=O)N(c3ccc(Cl)c(Cl)c3)N=C2C)cc(Br)c1O`, with 37% (active); and `CCCCNC(=O)CNC(=O)Cn1ccc2ccccc2c1=O`, with “inactive”.
For the compound `CCc1ccc(CNC(=O)c2cc3cc4ccc(OC)cc4nc3o2)cc1`, the inhibition result was “inactive”.
As for `FC(F)(F)c1ccnc(NCc2cccnc2-n2ccnc2)c1`, the entry is “inactive”.
Consider `O=C(Cn1nc(-c2ccccc2)ccc1=O)NCCN1CCOCC1`, for which the inhibition result was “inactive”.
For `N#C/C(=C\c1ccc(-c2cccc([N+](=O)[O-])c2)o1)C(=O)Nc1cccc(C(F)(F)F)c1`, the inhibition was 30% (active).
Then `Cc1nn(C(=O)c2cccs2)c(C)c1Sc1ccccc1`, with “inactive”.
Take `CCN1CC(NC2CCN(c3ccc(OC)cc3)CC2)CC1=O` (stereo not drawn): the inhibition entry is “inactive”.
Turning to `COc1ccc(S(=O)(=O)NC(c2ccccc2)c2ccccc2)cc1`, the inhibition result was “inactive”.
Then `O=C(CSCc1ccccc1)Nc1c(-c2ccc(F)cc2)nc2ccccn12`, with “inactive”.
On to `Cc1ccc(NC(=O)c2ccc(Br)o2)c(C)c1`, for which the inhibition result was “inactive”.
With `CC(C)c1ccc(-c2nc(N3CCCCC3)nc3n[nH]c(N)c23)cc1`, the inhibition result was “inactive”.
`O=C(c1ccnc(-n2cnnc2)c1)N1CCC2(CC1)C(=O)Nc1ccccc12`: the inhibition result is “inactive”.
Then `N/C(=N/OC(=O)c1ccc2c(c1)OCO2)c1ccc(Cl)cc1`, with “inactive”; and `Cc1c(F)cccc1NC(=O)C(C)Oc1ccc(Cl)cc1Cl` (stereo not drawn), with “inactive”; and `O=C1C(Nc2ccc(O)cc2)=C(n2nnc3ccccc32)C(=O)c2ccccc21`, with 47% (active).
With `O=C(Nc1ccc([N+](=O)[O-])cc1Br)c1ccncc1`, the inhibition entry was “inactive”.
Consider `Cc1ccc(NC(=O)CNCC(C)c2ccccc2)c(C)c1` (stereo not drawn), for which the inhibition result was “inactive”.
As to `O=C1CC(N2CCc3ccccc3C2)C(=O)N1c1ccc([N+](=O)[O-])cc1` (stereo not drawn), the inhibition result is “inactive”.
Regarding `Fc1cccc(CC2CN(Cc3cn[nH]c3-c3ccccc3)CCO2)c1` (stereo not drawn), the inhibition result is “inactive”.
With `O=C(C(NS(=O)(=O)c1cccs1)c1ccccc1)N1CCc2ccccc21` (stereo not drawn), the inhibition entry was “inactive”.
`COc1ccc(C2C(=C(O)c3ccc(Cl)cc3)C(=O)C(=O)N2CCCN(C)C)c(OC)c1` (stereo not drawn): the inhibition entry was “inactive”.
As for `O=C(c1cccc(I)c1)n1nnc2ccccc21`, the entry is “inactive”; as for `O=C(CN1C(=O)C2CCCCN2C(=O)c2ccccc21)NCC1CCCO1` (stereo not drawn), “inactive”.
As for `Cc1ccc(CNC(=O)c2ccc3nc4sc5c(c4c(=O)n3c2)CCCC5)cc1`, the entry is “inactive”; as for `CC1(c2ccccc2NC(=O)c2ccc([N+](=O)[O-])cc2)CC1`, 30% (active).
Then `O=C1CN(C(=O)c2nn(CCCc3ccccc3)c3c2CN(Cc2cccnc2)CC3)CCN1`, with “inactive”; and `Cc1nc(CC(=O)NCCc2csc(-c3cccnc3)n2)cs1`, with “inactive”.
In the case of `COc1ccc(C2C(C(=O)N3CCC(C)CC3)c3cc(OC)c(OC)cc3C(=O)N2C)cc1` (stereo not drawn), the inhibition entry is “inactive”.
As for `Cn1c(=O)cc(SCC(=O)N2CCN(C(=O)c3ccco3)CC2)c2ccccc21`, the entry is “inactive”.
In the case of `CC1CCCC(C)N1C(=O)c1cccc2c1-c1ccccc1C2=O` (stereo not drawn), the inhibition result is “inactive”.
For `O=C1CC(c2ccccc2)=NN1c1ccc([N+](=O)[O-])cc1`, the inhibition was 43% (active).
Then `COc1ccc(N=Cc2ccc3ncccc3c2)cc1`, with “inactive”.
With `O=C(O)c1cc(Br)ccc1N=Cc1nc(-c2ccccc2)oc1O`, the inhibition entry is “inactive”.
Then `Cc1nn(C(=O)c2cccnc2)c(C)c1Sc1ccc(Cl)cc1`, with “inactive”.

As usually defined, the inhibition is the drop in the measured response relative to a control, in per cent.
